Results: PubChem BioAssay (Tox21)
“And” between values parts separate entries of the source, which are not always exact repeats. Equal entries are not always repeated. Results filed as inconclusive are left out. Where a call stands in place of a potency, no number is given. The source holds several records for some structures; these can differ, active in one and inactive in another. The source made the active and inactive calls. The call rests on the fitted dose curve; in most records, active means well fitted activation curve with a large enough effect in the signal ratio in the repeat runs (not every such curve was filed as active); inconclusive means weak or mixed curves; inactive means flat fitted curve, though single readings scatter; the % refers to the signal ratio.

Assay: qHTS assay to identify small molecule agonists of H2AX (AID 1224845)
Details: CHO-K1 phospho-H2AX Ser139 HTRF, 3 h; series mostly up to 154 µM
Description: National Center for Advancing Translational Sciences [NCATS]
NIH Chemical Genomics Center [NCGC]
U.S. Environmental Protection Agency [EPA]
National Institutes of Environmental Health Sciences [NIEHS]
National Toxicology Program [NTP]
U.S. Food and Drug Administration [FDA]
HTRF phospho-H2AX (Ser139) assay (Cisbio Bioassays, US) enables the quantitative detection of the histone variant H2AX when phosphorylated on serine 139. When double-stranded DNA breaks, either by ionizing radiation or endogenous physiological processes, H2AX becomes phosphorylated at Ser139. This phospho-Ser139 serves as a sensitive biomarker for the detection of such breaks, localizing the site of DNA repair. So, HTRF phospho-H2AX Ser139 is a pertinent assay to study genome stability, the cell cycle, DNA repair, and it serves as a biomarker for cancer, and to understand aging. Wild type CHO-K1 cells were used to identify the inducers of Phospho-H2AX Ser 139 from the Tox21 10K compound collections.
Tox21 Assay Protocol Summary:
The CHO-K1 cells suspended in culture medium containing 10% FBS were dispensed at 1000 cells/ 3 ul/well in 1536-well white wall/solid bottom plates (Greiner Bio-One North America, NC) using a Multidrop Combi (Thermo Fisher Scientific Inc., Waltham, MA). After the assay plates were incubated at 37C overnight, 23 nl of compounds at 15 concentrations (from 5-48 columns) or positive control (from 1 to 4 columns) were transferred to the assay plates using a Pintool station (Wako, San Diego, CA) into each well resulting in a final DMSO concentration of 0.76%. After 3hr incubation at 37C, 1 uL/well Supplemented Lysis buffer (diluted 100 fold blocking reagent in lysis buffer) (HTRF Phospho-H2A.X (S139) Assay kit from Cisbio US Inc., Bedford, MA) was added using a Flying Reagent Dispenser (FRD) (Aurora Discovery, CA). After 10sec spin at 1000 rpm in a plate centrifuge, the assay plates were incubated at room temperature for 30 min. Then followed by the addition of 1 uL/well detection buffer (containing a mixture of two antibodies, one labeled with cryptate, Anti pH2AX (S139)-K and another labeled with d2, Anti H2AX-d2) using FRD. After incubation at room temperature for 24 hr, the time resolved fluorescence at excitation 320 nm and emissions at 665 nm and 620 nm was measured using an Envision plate reader (PerkinElmer, Waltham, MA).
Potency means the concentration at half of the fitted maximal effect.

| SMILES | Potency |
| --- | --- |
| CN(C)c1ccc(C(=O)c2ccc(N(C)C)cc2)cc1 | inactive |
| NNC(=S)NN | inactive |
| OCC(O)CO | inactive |
| c1cc(OCC2CO2)ccc1Cc1ccc(OCC2CO2)cc1 (stereo not given) | inactive |
| COP(=O)(OC)OC | inactive |
| N#CC(Br)Br | inactive |
| Nc1ccc(Cl)cc1N | inactive |
| C=CCc1ccc2c(c1)OCO2 | inactive |
| N#Cc1cc(Br)c(O)c(Br)c1 | inactive |
| O=P(O)(O)CCCl | inactive |
| Nc1c(Cl)cc([N+](=O)[O-])cc1Cl | inactive |
| Cc1ccc2c(c1N)C(=O)c1ccccc1C2=O | inactive |
| COc1ccc(C=O)cc1 | inactive |
| Nn1cnnc1 | inactive |
| NNC(N)=S | 105 µM (active) and inactive |
| CCC(=O)O[C@H]1CC[C@H]2[C@@H]3CCC4=CC(=O)CC[C@]4(C)[C@H]3CC[C@]12C | inactive |
| C=C(C)C(=O)OCC1CO1 (stereo not given) | inactive |
| C#CCOS(=O)OC1CCCCC1Oc1ccc(C(C)(C)C)cc1 (stereo not given) | inactive |
| O=[N+]([O-])c1ccc(O)c([N+](=O)[O-])c1 | inactive |
| Oc1c(Cl)c(Cl)c(Cl)c(Cl)c1Cl | inactive |

| SMILES | Potency |
| --- | --- |
| CCN(N=O)C(N)=O | inactive |
| O=C(NC(=O)c1c(F)cccc1F)Nc1ccc(Cl)cc1 | inactive |
| N#CCCCl | inactive |
| NCc1cccnc1 | inactive |
| CCC(C)c1cc([N+](=O)[O-])cc([N+](=O)[O-])c1O (stereo not given) | inactive |
| O=C(O)C(F)(F)C(F)(F)C(F)(F)C(F)(F)C(F)(F)C(F)(F)C(F)(F)F | inactive |
| Oc1cc(Cl)c(Cl)cc1Cl | inactive |
| C=C(C)[C@H]1Cc2c(ccc3c2O[C@@H]2COc4cc(OC)c(OC)cc4[C@@H]2C3=O)O1 | inactive |
| COP(=S)(OC)Oc1cc(Cl)c(Cl)cc1Cl | inactive |
| Cc1cc(C)cc(C)c1 | inactive |
| CC(C)c1ccc(CO)cc1 | inactive |
| Oc1cc(Cl)ccc1Oc1ccc(Cl)cc1Cl | inactive |
| CCN(CC)C(=O)SCc1ccc(Cl)cc1 | inactive |
| O=Cc1ccco1 | inactive |
| CCC(C)(C)c1ccc(O)cc1 | inactive |
| CC(C)NC(C)C | inactive |
| O=C(O)CC[N+](=O)[O-] | inactive |
| Cc1ccc(N)c(N)c1 | inactive |
| CCN(CC)N=O | inactive |
| N[C@@H](Cc1ccc(N(CCCl)CCCl)cc1)C(=O)O | 38.4 µM (active) and 43.8 µM (active) |
